More than one record can exist for a structure, and the calls need not agree. The source made the active and inactive calls. The calls were made as follows: active = hit-call score of the fitted dose curve at least 0.9, where 1 is the maximum; inactive = score below 0.9.
Legend:
[1] = ATG_CRE_CIS: Attagene CIS-FACTORIAL HepG2 Assay for human cAMP Responsive Element (CRE) binding protein 3 (AID 2282926); settings: HepG2 CRE cis-reporter, Attagene multiplexed mRNA; actives raise or lower the signal
How it was run: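 Endogenous CRE-binding activity in HepG2 is reported through a cis-regulated transfected reporter. Following a day of exposure, mRNA levels are determined by reverse transcription PCR and fluorescent fragment analysis; fits run in both directions versus DMSO.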

[2] = molecular target: CCAAT/enhancer-binding protein beta (Homo sapiens) (UniProt P17676); experiment: ATG_C_EBP_CIS: Attagene CIS-FACTORIAL HepG2 Assay for human CCAAT/Enhancer Binding Protein (C/EBP) beta (AID 2282927); settings: HepG2 Attagene cis-factorial transcription factor reporter; actives raise or lower the signal
Chain of CCAAT/enhancer-binding protein beta (Homo sapiens) (P17676 whole entry, looked up): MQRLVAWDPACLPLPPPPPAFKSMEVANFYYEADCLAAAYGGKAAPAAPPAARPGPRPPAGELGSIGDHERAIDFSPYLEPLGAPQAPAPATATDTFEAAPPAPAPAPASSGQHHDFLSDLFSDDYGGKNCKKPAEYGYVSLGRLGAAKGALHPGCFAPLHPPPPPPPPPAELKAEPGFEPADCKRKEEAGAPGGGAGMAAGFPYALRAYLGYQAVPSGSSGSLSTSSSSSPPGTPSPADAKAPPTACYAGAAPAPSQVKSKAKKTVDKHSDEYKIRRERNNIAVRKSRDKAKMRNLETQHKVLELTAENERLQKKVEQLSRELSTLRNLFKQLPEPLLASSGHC
How it was run: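 Transiently transfected HepG2 (MRTU library, endogenous TF-driven promoters); 24 h dosing; total RNA → oligo(dT) RT → PCR → 6-FAM primer extension → HpaI digest → CE; fit bidirectionally vs DMSO.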

[3] = ATG_CMV_CIS: Attagene CIS-FACTORIAL HepG2 Assay for human CMV (Internal Marker) (AID 2282928); settings: HepG2 CMV promoter reporter, transcription factor profiling; actives raise or lower the signal;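 also: endpoint acts as a background internal control marker rather than a target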
How it was run: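 After transient transfection of HepG2 with reporter transcription units driven by cis-regulatory promoters, cells receive test chemical for 24 h. Labeled reporter amplicons, digested with HpaI, are sized and quantified by capillary electrophoresis against DMSO.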

[4] = ATG_DR4_LXR_CIS: Attagene CIS-FACTORIAL HepG2 Assay for human Liver X Receptor (LXR), DR4 submotif (AID 2282929); settings: HepG2 Attagene DR4 cis-reporter, mRNA transcription; actives raise or lower the signal
How it was run: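 Readout: reporter transcript fluorescence after RT-PCR and capillary electrophoresis, fitted bidirectionally against DMSO controls. Human HepG2 liver cells carried transiently transfected multiplexed reporter constructs; endogenous transcription factor activity measured 24 h post-dosing.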

[5] = molecular target: Aryl hydrocarbon receptor (Homo sapiens) (UniProt P35869); experiment: ATG_Ahr_CIS: Attagene CIS-FACTORIAL HepG2 Assay for human Aryl Hydrocarbon Receptor (Ahr) (AID 2282930); settings: HepG2 AhR cis-factorial reporter transcription; actives raise or lower the signal
Chain of Aryl hydrocarbon receptor (Homo sapiens) (P35869 whole entry, looked up): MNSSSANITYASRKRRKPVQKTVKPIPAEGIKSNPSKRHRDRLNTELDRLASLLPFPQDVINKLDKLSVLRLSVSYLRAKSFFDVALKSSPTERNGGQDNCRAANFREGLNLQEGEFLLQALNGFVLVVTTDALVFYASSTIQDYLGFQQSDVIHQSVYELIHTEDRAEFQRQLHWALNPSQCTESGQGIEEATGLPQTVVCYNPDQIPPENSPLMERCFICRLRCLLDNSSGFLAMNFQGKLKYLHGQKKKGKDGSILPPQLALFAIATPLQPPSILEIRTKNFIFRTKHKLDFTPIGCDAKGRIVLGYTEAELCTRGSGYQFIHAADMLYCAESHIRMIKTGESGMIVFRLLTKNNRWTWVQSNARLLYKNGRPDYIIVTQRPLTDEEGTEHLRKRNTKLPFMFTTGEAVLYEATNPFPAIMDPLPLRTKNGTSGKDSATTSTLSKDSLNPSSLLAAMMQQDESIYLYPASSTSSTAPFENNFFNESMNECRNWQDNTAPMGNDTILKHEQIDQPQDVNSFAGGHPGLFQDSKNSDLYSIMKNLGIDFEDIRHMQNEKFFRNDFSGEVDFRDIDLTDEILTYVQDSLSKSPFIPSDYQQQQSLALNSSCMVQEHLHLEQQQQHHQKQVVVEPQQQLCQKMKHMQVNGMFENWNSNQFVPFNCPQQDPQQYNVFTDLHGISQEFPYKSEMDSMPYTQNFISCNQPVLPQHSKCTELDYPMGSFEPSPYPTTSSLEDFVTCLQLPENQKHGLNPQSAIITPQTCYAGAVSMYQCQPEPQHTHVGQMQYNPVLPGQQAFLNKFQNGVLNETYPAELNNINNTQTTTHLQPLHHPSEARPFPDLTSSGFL
How it was run: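 Read-out: reporter mRNA quantified by RT-PCR with fluorescent primer extension and capillary electrophoresis. Human HepG2 liver cells carried transfected cis-promoter reporter units and were exposed to chemical for 24 h; gain or loss fitted relative to DMSO.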

[6] = ATG_AP_1_CIS: Attagene CIS-FACTORIAL HepG2 Assay for human Activator Protein 1 (AP-1) (AID 2282931); settings: HepG2 Attagene cis-factorial AP-1 reporter mRNA; actives raise or lower the signal
How it was run: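 Reporter transcripts were measured 24 h after dosing by RT-PCR and capillary electrophoresis of fluorescent fragments. Cells: HepG2 carrying transfected cis-regulated reporter constructs reading endogenous factor activity. Gain or loss fitted against DMSO.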

[7] = ATG_AP_2_CIS: Attagene CIS-FACTORIAL HepG2 Assay for human Activator Protein 2 (AP-2) (AID 2282932); settings: HepG2 AP-2 cis-reporter, Attagene transcription factor profiling; actives raise or lower the signal
How it was run: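 HepG2 cells transiently transfected with cis-element reporter units and exposed for 24 h. Reporter mRNA measured by RT-PCR, FAM labelling, HpaI digestion and capillary electrophoresis. Changes in either direction fitted relative to DMSO.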

[8] = ATG_BRE_CIS: Attagene CIS-FACTORIAL HepG2 Assay for human Bone Morphogenetic Protein (BMP) Response Element (BRE) (AID 2282933); settings: HepG2 BMP response element reporter, Attagene transcription factor profiling; actives raise or lower the signal
How it was run: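 Fluorescence-labelled reporter cDNA fragments, separated by capillary electrophoresis, gave the signal for this component of a 52-readout multiplex. HepG2 cells were transfected, exposed to chemicals for 24 h, and compared with DMSO using bidirectional fitting.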

[9] = molecular target: Retinoic acid receptor alpha (Homo sapiens) (UniProt P10276); experiment: ATG_DR5_RAR_CIS: Attagene CIS-FACTORIAL HepG2 Assay for human Retinoic Acid Receptor Alpha (RARE), DR5 submotif (AID 2282934); settings: HepG2 Attagene cis-factorial RARE DR5 reporter, mRNA; actives raise or lower the signal;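 as to AC50: reporter responds to endogenous RAR alpha beta and gamma in HepG2 not RARA alone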
Chain of Retinoic acid receptor alpha (Homo sapiens) (P10276 whole entry, looked up): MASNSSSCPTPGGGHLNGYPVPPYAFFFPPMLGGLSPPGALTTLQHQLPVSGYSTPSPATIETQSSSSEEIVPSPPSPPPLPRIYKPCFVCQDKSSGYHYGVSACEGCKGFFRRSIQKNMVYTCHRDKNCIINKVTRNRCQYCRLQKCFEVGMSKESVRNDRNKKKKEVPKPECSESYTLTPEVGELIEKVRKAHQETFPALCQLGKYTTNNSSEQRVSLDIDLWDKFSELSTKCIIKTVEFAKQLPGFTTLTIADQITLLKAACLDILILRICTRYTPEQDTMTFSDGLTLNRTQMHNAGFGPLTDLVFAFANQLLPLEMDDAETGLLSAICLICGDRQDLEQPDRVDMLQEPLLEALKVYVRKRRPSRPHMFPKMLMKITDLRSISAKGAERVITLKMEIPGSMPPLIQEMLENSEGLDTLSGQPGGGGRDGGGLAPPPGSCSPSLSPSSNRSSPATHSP
How it was run: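 Read-out: DR5-driven reporter transcript measured by RT-PCR, 6-FAM primer extension, HpaI digest and capillary electrophoresis. Human HepG2 liver cells carry transiently transfected cis-element reporter constructs; dosing lasts 24 h. Gain or loss of signal fitted against DMSO baseline.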

[10] = molecular target: Transcription factor E2F1 (Homo sapiens) (UniProt Q01094); experiment: ATG_E2F_CIS: Attagene CIS-FACTORIAL HepG2 Assay for human E2F Transcription Factor 1 (AID 2282935); settings: HepG2 Attagene cis-reporter, E2F reporter RNA transcripts; actives raise or lower the signal
Chain of Transcription factor E2F1 (Homo sapiens) (Q01094 whole entry, looked up): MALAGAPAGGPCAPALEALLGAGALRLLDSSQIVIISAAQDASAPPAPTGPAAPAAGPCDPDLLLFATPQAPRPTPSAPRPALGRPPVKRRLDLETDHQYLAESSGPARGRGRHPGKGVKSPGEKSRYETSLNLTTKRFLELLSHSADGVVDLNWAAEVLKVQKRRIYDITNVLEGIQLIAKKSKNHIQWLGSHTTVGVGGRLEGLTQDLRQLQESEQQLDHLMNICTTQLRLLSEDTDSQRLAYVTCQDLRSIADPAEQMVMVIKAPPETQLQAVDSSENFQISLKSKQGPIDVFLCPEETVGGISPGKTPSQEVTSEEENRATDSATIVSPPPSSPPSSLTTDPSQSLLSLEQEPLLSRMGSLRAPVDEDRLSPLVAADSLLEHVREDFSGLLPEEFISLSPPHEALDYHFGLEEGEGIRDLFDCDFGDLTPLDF
How it was run: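 Endogenous E2F1 activity read through cis-promoter reporter units transfected into HepG2. After 24 h compound treatment, reporter mRNA measured by RT-PCR, HpaI digestion and capillary electrophoresis. Bidirectional fit versus DMSO.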

[11] = ATG_E_Box_CIS: Attagene CIS-FACTORIAL HepG2 Assay for human Enhancer Box (E-box) (AID 2282936); settings: HepG2 E-box cis-reporter transcription, actives raise or lower the signal
How it was run: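 HepG2 cells transiently transfected with multiplexed cis-element reporter units, dosed 24 h; reporter mRNA quantified by RT-PCR, 6-FAM labelling, HpaI digestion and capillary electrophoresis. E-box (USF1) signal fitted bidirectionally vs DMSO.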

[12] = ATG_M_61_CIS: Attagene CIS-FACTORIAL HepG2 Assay for M61 Transcription Factor (Internal Marker) (AID 2282937); settings: HepG2 Attagene CIS-FACTORIAL M61 internal marker reporter; actives raise or lower the signal
How it was run: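 Readout: fluorescent reporter mRNA fragments resolved by capillary electrophoresis after RT-PCR. Transiently transfected human HepG2 cells carried MRTU constructs reporting endogenous TF activity; 24 h chemical exposure; gain or loss of signal fitted relative to DMSO.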

[13] = ATG_EGR_CIS: Attagene CIS-FACTORIAL HepG2 Assay for human Early Growth Response 1 (EGR1) (AID 2282938); settings: HepG2 Attagene CIS-FACTORIAL EGR reporter mRNA; actives raise or lower the signal
How it was run: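 Read-out: fluorescent reporter-mRNA fragments resolved by capillary electrophoresis after RT-PCR, 24 h post-dose in transiently transfected HepG2. Endogenous transcription-factor activity reported via cis-element-regulated reporter units; gain or loss fitted relative to DMSO.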

[14] = ATG_M_19_CIS: Attagene CIS-FACTORIAL HepG2 Assay for M19 Transcription Factor (Internal Marker) (AID 2282939); settings: HepG2 Attagene CIS-FACTORIAL M19 internal marker reporter; actives raise or lower the signal
How it was run: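 HepG2, MRTU transient transfection, 24 h dosing. Total RNA → RT-PCR → 6-FAM primer extension → HpaI digest → CE fluorescence. Bidirectional curve fit, DMSO negative control.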

[15] = ATG_ERE_CIS: Attagene CIS-FACTORIAL HepG2 Assay for Estrogen Response Element (ERE) (AID 2282940); settings: HepG2 ERE cis-reporter, Attagene RNA transcript; actives raise or lower the signal
How it was run: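 After a 24 h chemical treatment, RNA from reporter-transfected HepG2 cells is reverse-transcribed, PCR-amplified and fluorescently labelled. Fragments separated by capillary electrophoresis give reporter signal; DMSO serves as negative control.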

[16] = ATG_Ets_CIS: Attagene CIS-FACTORIAL HepG2 Assay for human Erythroblast Transformation Specific (ETS) (AID 2282941); settings: HepG2 ETS cis-reporter transcription, actives raise or lower the signal
How it was run: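 Human HepG2 hepatoma cells were transiently transfected with promoter-driven reporter constructs and treated for 24 hours. Reporter transcripts were quantified by RT-PCR with fluorescent primer extension; bidirectional curve fitting used DMSO as reference.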

[17] = molecular target: Hepatocyte nuclear factor 3-beta (Homo sapiens) (UniProt Q9Y261); experiment: ATG_FoxA2_CIS: Attagene CIS-FACTORIAL HepG2 Assay for human Forkhead box A2 (FOXA2) (AID 2282942); settings: HepG2 cis-reporter transcription factor activity, 24 h; actives raise or lower the signal
Chain of Hepatocyte nuclear factor 3-beta (Homo sapiens) (Q9Y261 whole entry, looked up): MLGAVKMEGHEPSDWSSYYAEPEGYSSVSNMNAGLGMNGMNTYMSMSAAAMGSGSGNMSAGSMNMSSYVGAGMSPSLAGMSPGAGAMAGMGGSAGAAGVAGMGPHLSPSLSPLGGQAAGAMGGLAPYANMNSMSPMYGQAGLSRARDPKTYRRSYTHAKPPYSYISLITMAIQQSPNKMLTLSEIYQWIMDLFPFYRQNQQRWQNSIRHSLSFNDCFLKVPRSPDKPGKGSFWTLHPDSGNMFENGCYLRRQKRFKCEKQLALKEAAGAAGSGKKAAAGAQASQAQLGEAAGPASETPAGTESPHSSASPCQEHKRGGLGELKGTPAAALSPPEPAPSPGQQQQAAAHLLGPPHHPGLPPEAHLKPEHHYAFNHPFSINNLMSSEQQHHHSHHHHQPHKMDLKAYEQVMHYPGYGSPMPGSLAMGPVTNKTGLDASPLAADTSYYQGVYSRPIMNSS
How it was run: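 Readout: fluorescent reporter transcripts resolved by capillary electrophoresis after RT-PCR. Transiently transfected HepG2, 24 h compound exposure, endogenous TF activity at cis promoter elements. Gain or loss of signal fitted relative to DMSO.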

[18] = ATG_FoxO_CIS: Attagene CIS-FACTORIAL HepG2 Assay for human Forkhead box O (FoxO) (AID 2282943); settings: HepG2 Attagene cis-reporter, FoxO element, mRNA; actives raise or lower the signal
How it was run: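 Read-out: fluorescence of 6-FAM-labelled reporter cDNA fragments resolved by capillary electrophoresis. Transiently transfected HepG2 cells were dosed for 24 h; activity fitted in both directions relative to DMSO controls.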

[19] = ATG_GATA_CIS: Attagene CIS-FACTORIAL HepG2 Assay for human GATA Binding Protein (AID 2282944); settings: HepG2 GATA cis-element reporter, Attagene multiplex mRNA; actives raise or lower the signal
How it was run: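 Cells: HepG2, transiently transfected with cis-regulated reporter transcription units. Exposure: 24 h. Detection: RT-PCR plus capillary electrophoresis of FAM-labeled fragments. Analysis: bidirectional, DMSO as baseline.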

CON(C)C(=O)Nc1ccc(Cl)c(Cl)c1
outcome [1]: inactive | outcome [2]: inactive | AC50 [3]: 55.6 µM (active) | outcome [3]: inactive | outcome [4]: inactive | AC50 [5]: 27.4 µM (active) [middle of 4 runs] | outcome [6]: inactive | outcome [7]: inactive | outcome [8]: inactive | outcome [9]: inactive | outcome [10]: inactive | outcome [11]: inactive | outcome [12]: inactive | outcome [13]: inactive | outcome [14]: inactive | outcome [15]: inactive | outcome [16]: inactive | outcome [17]: inactive | outcome [18]: inactive | outcome [19]: inactive

OC(c1ccc(Cl)cc1)(c1cncnc1)c1ccccc1Cl (configuration not stated)
outcome [1]: inactive | outcome [2]: inactive | AC50 [3]: 2.95 µM (active) | outcome [3]: inactive | AC50 [4]: 13.1 µM (active) | outcome [4]: inactive | outcome [5]: inactive | AC50 [6]: 13.3 µM (active) | outcome [6]: inactive | outcome [7]: inactive | AC50 [8]: 19.8 µM (active) | outcome [8]: inactive | AC50 [9]: 13.1 µM (active) | outcome [9]: inactive | outcome [10]: inactive | AC50 [11]: 2.6 µM (active) | outcome [11]: inactive | outcome [12]: inactive | outcome [13]: inactive | outcome [14]: inactive | AC50 [15]: 3.79 µM (active) | outcome [15]: inactive | outcome [16]: inactive | outcome [17]: inactive | outcome [18]: inactive | AC50 [19]: 12.9 µM (active) | outcome [19]: inactive
